From PubChem BioAssay AID1508600 (Functional Genomics Laboratory (NCATS/FGL), 2020)
Out of some 53,000 sequences screened, about 3,700 (7%) were called active. This excerpt belongs to a sample that is enriched for actives. Values without a mark were called inactive.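 How the source made its calls: active means gene knockdowns whose robust z-score for IL-1 alpha signal is at least 2 or at most -2, so actives lie on both sides; inactive means the rest.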

Assay: Components of the Cytosolic LPS Sensing Pathway: Gene Identification via Genome-wide siRNA Screen;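 further: robust z of the log signal after scaling to non-targeting control siRNA wells of the plate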
Conditions: RAW264.7 macrophages, IL-1a HTRF, actives lie on both sides, screened at 100 nM (by protocol), cells primed 5 h with Pam3CSK4 first
Summary of the method: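 Read-out: IL-1a HTRF on supernatant, divided by plate negative-control median ×100, log-transformed and converted to robust z-score. Cells were RAW264.7 given 100 nM siRNA, Pam3CSK4-primed 5 hours, then LipidA-transfected 24 hour.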

| Sequence | z-score |
| --- | --- |
| GGACAGCAAGACCAACCUATT against Elavl2 | -1.87 |
| GGUCAUACAUUUGUCAUCATT against Bend7 | -0.336 |
| GGAAGAAAUGGACCAGCUGTT against Hgh1 | -0.416 |
| GGACUCAAUAAGAACCUCGTT against Papss1 | -1.25 |
| CCUUCAAUCUUUCUUUCUGTT against Olfr1465 | -0.635 |
| GGACAACUCAAUUCUAAAATT against 4921522P10Rik | -1.22 |
| GGCGUACGUAGACAAGUACTT against Scaf11 | -2.23 (active) |
| GGUCAAUGAACCAUCCCACTT against Padi6 | -0.983 |
| GGAAAGAAGCAACCACUUCTT against 4833439L19Rik | 0.403 |
| GGGAUUCUCCAAAAGGAAGTT against Arhgap6 | 0.856 |
| GGAUGUGAUCCUACUGACATT against Tmem208 | 0.793 |
| GGGCGACACAAGGUUUUUGTT against Kif3a | 2.61 (active) |
| GCCAUAGCUAUUGUCAUUCTT against Mmp16 | 0.441 |
| GCAUAGGAGAGACCAACAUTT against Zcchc10 | -2.42 (active) |
| GCUUUAGUGACGGCUCGAATT against Zscan2 | 2.07 (active) |
| CCGAUAAUGCUUUCUUUGGTT against Ppp1cc | 0.547 |
| GGCUACGCCCACAAAAGCUTT against H1f6 | -2.26 (active) |
| CCGAAGCCUUGAAAGCAGUTT against Shq1 | 0.302 |
| CGGGAUGACUACAAUCUGGTT against Ssbp3 | -2.17 (active) |
| GCUUUGGUGCACUUGCUUUTT against Akr1c13 | 2.2 (active) |
| GGAACUGCCAUUGUAUGGGTT against Myo1g | -0.568 |
| GGGUUCAAAUAGUUUACCUTT against Tmem33 | 0.156 |

| Sequence | z-score |
| --- | --- |
| GCCAACUCGAACAUUUUGATT against Zfp280b | 0.567 |
| GGAAGAAUUCUCAAAGAAUTT against Scyl3 | -0.343 |
| GGCAGUCAGCUAAUGCUUATT against Pros1 | -0.372 |
| CGUAAGAUUGACUCUAGUATT against Prl6a1 | 0.326 |
| GCUGCUUUGGGCACAAGAUTT against Nppb | 0.428 |
| GCCCUCCAACCUCGAUAACTT against Shisa7 | 2.9 (active) |
| CCAUACAUCAGUACUUACCTT against Olfr553 | 0.477 |
| GGAAGGGACUGAUCGGUACTT against Igsf8 | 1.61 |
| CCCUGCUUGAAUCUCUUCGTT against Tyk2 | -0.191 |
| CCUAAGCUUAUCUCAUAUUTT against 4930449I24Rik | -0.572 |
| GGGUAUGGUUUCAUCACUUTT against Boll | -2.71 (active) |
| GGGAAGCAUGCAGAACAGCTT against Parg | -1.42 |
| GGACCUCCUCCCAAAGAUATT against Snrpb | -2.83 (active) |
| CCUACUGGAAAAGAUAAUUTT against Stfa1 | 1.82 |
| CCCACUCUUUGUGUACUGATT against Olfr262 | -2.1 (active) |
| GCUUGCUGACCUGAAGUGATT against Krt17 | 0.262 |
| GCUUAAAAGUGAAGUCUUGTT against Tmem203 | -0.615 |
| GGCUACUCGGCCCUCUGUUTT against 4930404N11Rik | -1.67 |
| GACCCGCUGCUGCUCAAAUTT against Cdc42ep5 | -0.178 |
| CGAGCUUCGGAGGAAGUGATT against Zc3hav1l | -0.743 |
| GGAUCUAUUCUCUCUGAUGTT against Prune2 | 1.03 |
| GCGUAGGUUACGUUCAAGGTT against Ermard | 2.74 (active) |

| Sequence | z-score |
| --- | --- |
| GCACUGUCGCAUCAUCAGATT against D230025D16Rik | 1.83 |
| GGACACAUAAUGUCUACCUTT against Unc93a | -0.629 |
| GGACGUAGCUAUGGAGGAUTT against 1810009A15Rik | -1.83 |
| CCUGCUAAACCUGGACCAUTT against Hic1 | 1.61 |
| GGUGUGGAAGUCAGUUUAATT against Serpinb3a | 2.53 (active) |
| GCGACACAUUCGAUCUCAGTT against Mecom | 4.11 (active) |
| GGUAUAUGGAACCAUGGGATT against Psmb9 | -0.565 |
| CCUGAUGCAACACAGGUCCTT against Zbtb26 | 0.352 |
| CCGUUGACCUGAAAAGGAATT against Clic4 | -0.0288 |
| GGAUUCAAACUGGUUUUCATT against Ptcd3 | 1.8 |
| GCAUCUCCUGCCAAAGCAGTT against Ms4a2 | -0.381 |
| GGCUCAGUACUUUCUAAAATT against Vmn1r72 | -0.637 |
| GGUUAUUUCUCUCUCCCUATT against Creld1 | 0.524 |
| CCUGAUACCCAAAGACUCATT against Dnaic1 | -1.38 |
| GGAUGUCUCAAAGUAAGAATT against Cd55b | -0.124 |
| GGACCAGCCAUACCUGUGATT against Ndufa7 | -1.93 |
| GGAGAAAUUCUAUGGUAUUTT against 5031434C07Rik | 2.18 (active) |
| GGGUUAUGGACACUACCCATT against Tnk1 | -1.84 |
| GGAUCAUUCUGUGAACAAGTT against Ly6h | 1.52 |
| CCUAUGGCCAUGAUCCUUATT against Olfr575 | 1.29 |
| GGAUGGUUUUCAUUUGCUUTT against Cd300ld | -0.606 |
| CCUCAAUCAAAAUGUAAGUTT against Atp6v0a2 | 0.456 |

| Sequence | z-score |
| --- | --- |
| GGUGGUGAGCAUCUACUAUTT against Alox5 | 0.565 |
| GGUUACUAGAUGUAUUUUGTT against Ppp3cb | -0.785 |
| GGCUCAAGCGAAAAGCAGATT against Serping1 | -0.46 |
| GCUAACCAUGUGACAAUAATT against Timm8a1 | -1.39 |
| GGAGAAGAAACGGAAAUGATT against Jagn1 | -1.98 |
| GGUGAUUUGAACUGUGAAATT against Tmem126a | -0.963 |
| GGAUCUUGAAGAUAAGAGCTT against 1810009A15Rik | -0.599 |
| GCAGGGAGGCAUCUUCUUUTT against Olfr3 | -0.22 |
| GGGAGAUAUGCAAUGAAUATT against Creb5 | -1.34 |
| GGGCAGUCCGUUUCUUAACTT against Kptn | 0.815 |
| GGAUAAAGGAAAAGAAACATT against Rcvrn | -1.34 |
| GCUGCUGAUAACAUCCGACTT against Golga5 | 0.554 |
| GGGAAGUCAUUCACAUAUUTT against Rab39b | -1.58 |
| GGUUCAGGUUCUUCUAAAATT against Cd109 | 1.42 |
| GGGUAACAACCAUGUCCGUTT against Pspn | 1.26 |
| GGAGGACUCUGCUUCCAUATT against Pwwp3b | -0.848 |
| GGGAUGAGUACAAGAAAAATT against Nsun3 | -0.927 |
| GGAAAGACACAGAUAAUAATT against Arvcf | -1.28 |
| GGCGAAGUGGUUAAAAGUGTT against Ifnar1 | -0.141 |
| GGUACUGGAUCAAAGAAACTT against Gm11992 | -1.75 |
| GGUCCAGACAUUUGGAUACTT against Cav2 | 0.428 |
| GGGCAUGUUUAACGACAUUTT against Csf2ra | 1.49 |

| Sequence | z-score |
| --- | --- |
| GGUGACAUGGAUGUAGCAATT against Fcsk | 1.18 |
| GGUUAGAAUAUGCAGAACATT against Arntl | -0.525 |
| GGUACUACUGUGGCUAAGCTT against 1700120K04Rik | 2.71 (active) |
| GGGUAUGCAGAAGGGAACATT against Nrap | 0.424 |
| GUUCCCUGCCUGGCAGAAUTT against Foxd2 | 3.8 (active) |
| CCCAUACUGUCACUUUAAGTT against H2bc8 | -2.23 (active) |
| CCCGCUUGUUCUGAUGAUATT against 2310039H08Rik | -2.26 (active) |
| CGUACAAAGGUAGUAUACCTT against Pi4k2a | 1.1 |
| CCAUACUACGGAUGUUUGATT against Calb2 | 0.677 |
| GCUAGAGGUGACUGAUGUCTT against Tti1 | -1.26 |
| GGAGCUUGCUCAGACUACUTT against Cct8 | -0.914 |
| GCAUUUAUAAUUGCUGAACTT against Cbx1 | -0.637 |
| GGAGCUUUCUCAAGAUUCATT against Arid1a | 0.263 |
| CCCUGAUGACAGAAGAAUCTT against Tyms | -0.802 |
| GCUAAGACUCUUGAAUCAGTT against Zfp280d | 3.72 (active) |
| GGCUGGGAAUUUUACAGUATT against Gpr3 | 3.98 (active) |
| GGGAAGUCUACAUAAAUCCTT against Gpr176 | -0.544 |
| GGUGAAAAGCAGCUAACAATT against Fam135a | -1.6 |
| GCUAGAAAAAAAUCAGUUGTT against Eif2a | 0.6 |
| GGGUAAUGGGCCAGUAUCATT against Fam229b | -2.92 (active) |
